# Data from PubChem BioAssay AID504444 (National Center for Advancing Translational Sciences (NCATS), 2011).
# Among all 360,000 compounds or so, about 7,500 (2.1%) were called active. A call without a number means that no potency is given here. Another 20% or so got no clear call; they are omitted. The full list was thinned out, with actives kept by preference. A number with no mark means an inactive call. Calls follow the shape of the dose curve; as a rule, active = well fitted inhibition curve with a large enough effect; inconclusive = small, poorly fitted or top-dose-only effect, or effect the other way; inactive = flat fitted curve, though single readings scatter.
# Test: Nrf2 qHTS screen for inhibitors; also: nearly all actives have a fitted effect of over 60% in size
# Conditions: A549 ARE-Fluc reporter, luciferase luminescence, 18-24 h; series mostly up to 46 µM
# Summary of the method: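 Nrf2 function is reported as luminescence of an ARE-controlled luciferase in A549 cells. Compounds were tested at several concentrations, and a CellTiter-Fluor read on the same wells flagged cytotoxicity.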
# Potency is read from the fitted curve at half-maximal effect.
Structure (SMILES),Potency,"activity change, negative = inhibition"
Cc1oc2ncnc(N3CCCCC3)c2c1C(=O)N1CCN(c2cccc(Cl)c2)CC1,inactive,
COc1ccccc1N1CCN(CCCNC(=O)c2cnn(-c3ccccc3Cl)c2C2CCN(C(=O)OC(C)(C)C)CC2)CC1,inactive,
O=C(CCC(=O)c1ccccc1)NCc1cccc(C(F)(F)F)c1,inactive,
Cc1ccccc1N1CC(C(=O)Nc2ccc(S(=O)(=O)N3CCCC3)cc2)CC1=O (stereo not given),inactive,
Cc1c(C)n(Cc2ccc(Cl)cc2)c2ccc(C(=O)N3CCN(c4ccccc4F)CC3)cc12,inactive,
COc1ccc(N2CCN(C3=NS(=O)(=O)C(c4cccc(Br)c4)=C3C)CC2)cc1,inactive,
O=C(C(Cl)Cl)N1CCN(c2ccccn2)CC1,inactive,
Oc1c(CN2CCCC2)cc(COCc2ccccc2)c2cccnc12,16.4 µM (active),
CCN(CC)S(=O)(=O)c1ccc(CNC(=O)CN2C(=O)NC3(CCc4ccccc43)C2=O)cc1 (stereo not given),inactive,
O=C1C=CC(=O)N1c1ccc(N2CCCCC2)cc1,25.9 µM (active),
Cc1ccc(N=C2NC(=O)/C(=C/C=C/c3ccco3)S2)cc1C,inactive,
CC(C)(C)OC(=O)C[C@@H]1C/C=C\C[C@@H](CC(=O)N(CCO)Cc2ccccc2)C(=O)N[C@H](Cc2ccccc2)COC1=O,inactive,
Cc1ccccc1-n1c(SCC(=O)NCc2cccs2)nnc1-c1ccncc1,inactive,
CCCOC(=O)c1[nH]c2c(c1C)C(=O)CC(c1cccs1)C2 (stereo not given),inactive,
CC1CCCCN1CCCNc1ccc(C(CC(N)=O)NC(=O)c2ccccc2)cc1[N+](=O)[O-] (stereo not given),inactive,
C=CCNC(=O)c1cc2nc(C3CC3)cc(C(F)F)n2n1,inactive,
Cc1nn(-c2nc(-c3ccccc3)cc(C(F)(F)F)n2)c(C)c1Cl,inactive,
CCN1CCN(CCCNC(=O)c2ccc3c(c2)sc2nc(-c4ccc(OC)cc4)cn23)CC1,inactive,
COc1ccccc1N1CC(C(=O)Nc2ccc(S(=O)(=O)N3CCOCC3)cc2)CC1=O (stereo not given),inactive,
Cc1cccc(-n2ncc(C(=O)N3CCC(C)CC3)c2C2CCN(C(=O)OC(C)(C)C)CC2)c1,inactive,
Cc1ccc(-n2c(=O)c3cccnc3n2CC(=O)Nc2ccccc2C(F)(F)F)cc1C,inactive,
O=C(Nc1ccc(S(=O)(=O)N2CCCCCC2)cc1)c1c(F)cccc1F,inactive,
CCN(c1ccccc1)S(=O)(=O)c1cccc(C(=O)NCc2ccccc2CN2CCOCC2)c1,inactive,
COc1cccc(Oc2ccc(N)cc2)c1,inactive,

Structure (SMILES),Potency,"activity change, negative = inhibition"
CC(=O)OCC(COC(C)=O)OC(C)=O,inactive,
O=C(Cc1ccccc1)Nc1cccc(NC(=O)c2ccccc2)c1,25.9 µM (active),
O=C(Nc1c(C(=O)N2CCN(c3ccc(F)cc3)CC2)oc2ccccc12)c1ccco1,inactive,
Cc1cc(NC(=O)CSc2nnnn2-c2ccc(F)cc2)no1,inactive,
Cc1cc(C(=O)NC2CCCc3c2cnn3-c2cccc(C)c2C)c(C)o1 (stereo not given),3.66 µM (active),
CC(C)c1ccc(NC(=O)Cn2c3ncccc3c(=O)n2-c2ccccc2)cc1,inactive,
COCCOC(=O)c1[nH]c2c(c1C)C(=O)CC(c1ccc(OC)cc1)C2 (stereo not given),inactive,
CCCN(C(=O)Cn1cc(S(=O)(=O)N2CCN(c3ccccc3F)CC2)c2ccccc2c1=O)c1cccc(C)c1,inactive,
Cc1ccc2cccc(NC(=O)c3cccc4ccccc34)c2n1,inactive,
CCOc1ccc(NC(=O)c2c(NC(=O)Cc3ccccc3)sc3c2CCCCC3)cc1,inactive,
COc1ccc(CCNc2nc(-c3ccc(F)cc3)cc(C(F)(F)F)n2)cc1OC,,8.32% [at 9.27 µM]
O=C(Cc1cccs1)N1CCCC(c2nc(-c3ccc(S(=O)(=O)N4CCCC4)cc3)no2)C1 (stereo not given),23.1 µM (active),
CCc1nn(CCCN2CCN(c3cccc(Cl)c3)CC2)c(=O)n1CCOc1ccccc1,16.4 µM (active),
Cc1ccc(N2CC(C(=O)Nc3ccc(S(=O)(=O)N4CCCC4)cc3)CC2=O)cc1C (stereo not given),inactive,
Cc1nn(-c2ccccc2)c2c1C(c1ccc(F)cc1)C(C#N)=C(N)O2 (stereo not given),inactive,
Cc1ccc(S(=O)(=O)N(C)CC(=O)NCC(c2ccc(F)cc2)N2CCOCC2)cc1 (stereo not given),inactive,
O=C(Nc1ccc(NC(=O)c2ccc3c(c2)OCO3)cc1)c1cccc(Cl)c1,inactive,
COc1cc(C(=O)NCC2(c3ccccc3)CCCC2)ccc1OC(C)C,inactive,
COc1ccc(NS(=O)(=O)c2ccc(NC(=O)c3ccc(N(C)S(C)(=O)=O)cc3)cc2)cc1,16.4 µM (active),
CCOC(=O)c1c(-c2ccccc2)oc2cc(Br)c(O)cc12,inactive,
N#CCc1c[nH]c2ccc([N+](=O)[O-])cc12,inactive,
O=C1CC(c2ccccc2)=NN1c1ccc([N+](=O)[O-])cc1,inactive,
Cc1ccc(S(=O)(=O)N2CCCC(C(=O)N3CCN(C)CC3)C2)cc1 (stereo not given),inactive,
CCOc1ccc(C(=O)/C=C/c2cn(CC(O)CN3CCCCCC3)c3ccccc23)cc1 (stereo not given),inactive,

Structure (SMILES),Potency,"activity change, negative = inhibition"
COc1ccc(Oc2coc3cc(OC(=O)c4cncc(Br)c4)ccc3c2=O)cc1,inactive,
CC1CC(C)CN(S(=O)(=O)c2ccc(C(=O)NN3CCOCC3)cc2)C1 (stereo not given),inactive,
C#CCOCCOCCOCCNc1nc(N2CCN(C(=O)[C@H](CO)n3cc([C@@H](N)C(C)C)nn3)CC2)nc(N2CCN(C(=O)[C@H](CCC(=O)O)n3cc([C@@H](N)[C@H](C)CC)nn3)CC2)n1,inactive,
COc1ccc(CN2C(CC(=O)Nc3cccnc3)c3ccc(C(F)(F)F)cc3S2(=O)=O)cc1 (stereo not given),inactive,
CCCCCCCCn1c2c(c(=N)c3c1CCC3)CCCC2,9.2 µM (active),
CC1Cc2nc(SCC(=O)Nc3ccccc3F)n(C)c(=O)c2S1 (stereo not given),inactive,
COCCNC(=O)c1ccc(N2CCC3(CC2)OCCO3)c([N+](=O)[O-])c1,inactive,
Cc1ccc(NC(=O)Cn2cnc3c(OCc4ccccc4)ncnc32)cc1C,inactive,
O=C1CC(c2ccccc2)CC2=C1C(c1ccco1)n1nc(C(F)(F)F)nc1N2 (stereo not given),inactive,
O=C(CCCC(=O)N1CCN(c2cccc(Cl)c2)CC1)c1ccccc1,inactive,
Fc1ccc2[nH]c3c(N4CCSCC4)ncnc3c2c1,18.4 µM (active),
O=C(Nc1ccc(Cl)cc1)c1cccc(OC(=S)N2CCOCC2)c1,23.1 µM (active),
O=C(CN1CCN(C(=S)NC2CCCC2)CC1)Nc1ccc(Oc2ccccc2)cc1,16.4 µM (active),
Cc1cccc(N2CCN(c3ccc(NC(=O)/C=C\C(=O)O)cc3)CC2)c1,inactive,
COc1cc(NS(=O)(=O)c2ccc(NC(C)=O)cc2)cc(OC)c1,5.8 µM (active),
CCOC(=O)N1CCN(C(=O)COc2ccc(Cl)cc2C)CC1,inactive,
COc1ccccc1-c1noc(-c2ccc(NCc3ccccc3)c([N+](=O)[O-])c2)n1,inactive,
O=C1Nc2ccc(Br)cc2/C1=N/N=C/C1=C(N2CCOCC2)C(=C\c2ccccc2)/CC1,20.6 µM (active),
C=CC[C@@H](CC(=O)N[C@H](CO)Cc1ccccc1)C(=O)N[C@@H](COC(=O)[C@@H](CC=C)Cc1ccc(F)cc1)Cc1c[nH]c2ccccc12,inactive,
Cc1cccc(N2CCN(C(=O)c3cccc(N4C(=O)C5C6C=CC(C6)C5C4=O)c3)CC2)c1C (stereo not given),18.4 µM (active),
CCOC(=O)C1=C(C)N(C[C@@H]2CC[C@@H](Cc3ccc(-c4ccccc4)cc3)O2)C(=O)NC1c1ccc([N+](=O)[O-])cc1 (stereo not given in full),inactive,
O=C(c1cc(COc2ccc(F)c(F)c2)on1)N1CCOCC1,inactive,
CCn1ccnc1CN(C)C(=O)c1cc(COc2ccc(-n3cncn3)cc2)on1,inactive,
O=C(Nc1cccc(S(=O)(=O)Nc2ccc(Cl)cc2)c1)c1ccc2c(c1)OCCO2,10.3 µM (active),

Structure (SMILES),Potency,"activity change, negative = inhibition"
COc1ccc(CNCCCn2cnc3c(OCc4ccccc4)ncnc32)cc1,inactive,
O=C(Nc1ccncc1)Nc1ccc(F)cc1,inactive,
CC(=O)c1cccc(NC(=O)c2nc(-c3ccccc3)n(-c3cccc(C)c3)n2)c1,18.4 µM (active),
C=CC[n+]1c(-c2ccc(C)cc2)csc1NNC(=O)Nc1ccccc1,18.4 µM (active),
CC(=O)N1c2ccc(S(=O)(=O)N3CCC(C(=O)NC4CCCCC4C)CC3)cc2CC1C (stereo not given),inactive,
COc1ccc(-c2onc(C)c2C)cc1S(=O)(=O)NCc1cccs1,inactive,
O=C(OCC#CCSc1nnc(-c2ccco2)o1)c1ccc(F)cc1,inactive,
Oc1ccc(Br)cc1C1C=C(c2ccc3c(c2)OCO3)NC(c2ccc(Cl)cc2)N1 (stereo not given),inactive,
N#Cc1ccc(OC2=NS(=O)(=O)c3ccccc32)cc1,inactive,
CCC(=O)N1CCc2cc(Br)cc(S(=O)(=O)CCC(=O)N3CCN(c4ccc(F)cc4)CC3)c21,,3.12% [at 9.27 µM]
Cc1ccc(C)n1NC(=O)c1ccc([N+](=O)[O-])cc1,inactive,
Cc1ccc(NC(=O)C(C)Sc2nnc(C3CC3)n2C2CC2)cc1S(=O)(=O)N1CCOCC1 (stereo not given),inactive,
Cc1ccc(C(=O)CSc2nc(-c3ccccc3)nc3c2CCCC3)c(C)c1,inactive,
Cc1cccc(CSc2nnc(Cn3c(=O)sc4ccccc43)n2C)c1,inactive,
Cc1ccc(-c2nc3ccccn3c2Nc2ccc(F)cc2)o1,inactive,
O=C(CCn1ccc2cc(S(=O)(=O)N3CCCC3)ccc21)NCc1cccc(Cl)c1,inactive,
Oc1ccc(Cl)cc1C1C=C(c2ccc3c(c2)OCO3)NC(c2c(F)cccc2Cl)N1 (stereo not given),inactive,
CC1CCc2sc(C(=O)NCC(c3ccco3)N3CCCCC3)cc2C1 (stereo not given),inactive,
O=C(Cc1ccc(-n2c(=O)[nH]c3ccccc3c2=O)cc1)N1CCN(c2cccc(Cl)c2)CC1,16.4 µM (active),
CCOc1ccc(NC(=O)c2cn(C3CCCCC3)c(=O)c3c2c2ccccc2n3C)cc1,inactive,
Cc1ccc(-c2nn(CCC(=O)Nc3ccc(Cl)c(Cl)c3)c(=O)c3ccccc23)cc1,inactive,
CCc1ccc(NC(=O)CCCc2nnc3n(CCCOC)c(=O)c4sccc4n23)cc1,inactive,
O=[N+]([O-])c1cc(Br)c(O)c(/C=N/Nc2nc3ccccc3s2)c1,inactive,
